Experiments:
Test in all cases: PBM binding z-score (relative to random genomic background probes); higher = stronger binding; sequences stand for … in GC…GCGATTGACAGCGTAGAATGAAGG
[1] = system: FXR:RXRa (NR concentration 270 nM, RXRa partner concentration 90 nM)
Summary of the method: (§1)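 Regression normalization was applied to scanned fluorescence from custom Agilent 4×180K protein-binding microarrays. Before scanning, arrays were incubated 1 h with ligand-free nuclear receptor dimers, and binding was detected with antibodies against each partner (one per run). Binding z-scores use the random background probes as reference.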

[2] = system: LXRa:RXRa (NR concentration 270 nM, RXRa partner concentration 90 nM)
Summary of the method: as §1

[3] = system: LXRa homodimer (NR concentration 270 nM)
Summary of the method: as §1

[4] = system: LXRb:RXRa (NR concentration 270 nM, RXRa partner concentration 90 nM)
Summary of the method: as §1

[5] = system: LXRb homodimer (NR concentration 270 nM)
Summary of the method: as §1

[6] = system: PPARa:RXRa (NR concentration 270 nM, RXRa partner concentration 90 nM)
Summary of the method: as §1

[7] = system: PPARg:RXRa (NR concentration 180 nM, RXRa partner concentration 90 nM)
Summary of the method: as §1

[8] = system: PPARg:RXRa 270nM:90nM, anti-RXR (NR concentration 270 nM, RXRa partner concentration 90 nM)
Summary of the method: as §1

[9] = system: PPARg:RXRa 30nM:10nM, anti-RXR (NR concentration 30 nM, RXRa partner concentration 10 nM)
Summary of the method: as §1

[10] = system: PPARg:RXRa 90nM:30nM, anti-RXR (NR concentration 90 nM, RXRa partner concentration 30 nM)
Summary of the method: as §1

[11] = system: PPARg:RXRa DBDmut IVT, anti-RXR (DBD mutation: RXRa K156A/R161A, NR concentration 270 nM, RXRa partner concentration 90 nM)
Summary of the method: as §1

[12] = system: PPARg:RXRa IVT, anti-PPARg (NR concentration 270 nM, RXRa partner concentration 90 nM)
Summary of the method: as §1

[13] = system: PPARg DBDmut:RXRa IVT, anti-PPARg (DBD mutation: PPARg1 K132A/R137A, NR concentration 270 nM, RXRa partner concentration 90 nM)
Summary of the method: as §1

[14] = system: PPARg DBDmut IVT, anti-PPARg (DBD mutation: PPARg1 K132A/R137A, NR concentration 270 nM)
Summary of the method: as §1

[15] = system: PPARg homodimer (NR concentration 180 nM)
Summary of the method: as §1

[16] = system: PXR:RXRa (NR concentration 270 nM, RXRa partner concentration 90 nM)
Summary of the method: as §1

[17] = system: PXR homodimer (NR concentration 270 nM)
Summary of the method: as §1

[18] = system: RARa:RXR (NR concentration 270 nM, RXRa partner concentration 90 nM)
Summary of the method: as §1

[19] = system: RARa homodimer (NR concentration 270 nM)
Summary of the method: as §1

[20] = system: RARb:RXRa (NR concentration 270 nM, RXRa partner concentration 90 nM)
Summary of the method: as §1

Sequence | PBM binding z-score [1] | PBM binding z-score [2] | PBM binding z-score [3] | PBM binding z-score [4] | PBM binding z-score [5] | PBM binding z-score [6] | PBM binding z-score [7] | PBM binding z-score [8] | PBM binding z-score [9] | PBM binding z-score [10] | PBM binding z-score [11] | PBM binding z-score [12] | PBM binding z-score [13] | PBM binding z-score [14] | PBM binding z-score [15] | PBM binding z-score [16] | PBM binding z-score [17] | PBM binding z-score [18] | PBM binding z-score [19] | PBM binding z-score [20]
GCGACTGGGGCATCAGTAGGTTACCATAACTTAA | -0.329 | -0.299 | -0.273 | 0.586 | -0.678 | 1.55 | 1.69 | 1.5 | 0.0376 | 0.86 | 4.06 | 4.04 | -0.43 | -0.245 | 0.247 | 0.02 | -0.313 | 0.416 | -0.569 | 0.805
ATATGTAGGTTATAGGGTCATTCAGTTTGCGCAT | 4.47 | 4.26 | 2.22 | 3.98 | 1.38 | 5.36 | 7.99 | 7.04 | 5.54 | 7.25 | 7.51 | 7.16 | 2.03 | 1.57 | 3.17 | 4.88 | 8.92 | 5.18 | 1.96 | 3.19
ATCTCTAGGTAAAAATTCAGTGAATCCCGAGGAT | 0.0972 | -0.215 | -0.0718 | -0.277 | 0.956 | 0.272 | 0.62 | 1.34 | 0.671 | 1.1 | 1.24 | 1.17 | 1.27 | 1.13 | 0.243 | -0.0506 | -0.317 | -0.0791 | 0.766 | 0.165
TTACCAAGGTGAAGGGTCGTTGATGCACGCCTTG | 1.88 | 1.13 | -0.449 | 1.03 | -0.693 | 3.65 | 6.01 | 6.42 | 4.63 | 6.33 | 1.59 | 4 | 0.187 | -0.561 | 0.981 | 1.57 | -0.419 | 2.72 | -0.291 | 2.08
CCGACTGGGGCAATGGTTACCATACTCAGTACGA | -0.281 | -0.63 | -0.543 | -0.411 | -1.1 | 0.901 | 2.88 | 3.63 | 1.72 | 3.63 | 3.21 | 3.14 | -0.545 | -0.357 | 0.166 | -0.648 | -0.201 | -0.309 | -0.393 | 0.161
ATCGCTAGGTAAAAGTTCAGTGAATCCCGAGGAT | 0.352 | 1.06 | 0.677 | 0.618 | -0.3 | 2.84 | 4.94 | 5.9 | 5.05 | 6.23 | -0.272 | 1.63 | 0.14 | -0.441 | 0.521 | 1.64 | 1.06 | 1.49 | -0.726 | 2.04
TGTCAAAGTTCAAAGGAAACGTAAGTATCCACAC | 6.34 | 5.91 | 3.73 | 3.56 | 1.37 | 4.94 | 7.64 | 7.15 | 4.84 | 6.6 | -0.506 | 3.75 | 1.36 | 1.26 | 2.31 | 4.33 | 1.78 | 3.21 | 1.06 | 4.95
ATCTCTAGGTAAGAAGTTCAGTGAAAGAGAGGAC | 0.325 | 0.566 | 0.243 | 0.366 | 0.539 | 0.924 | 1 | 2.09 | 0.954 | 1.86 | 1.18 | 1.29 | 0.696 | 1.32 | 1.05 | 0.898 | 1.32 | 0.518 | 0.598 | 1.49
CCTTACGGGACACTCCAGGTTATAGCATCGGAGT | 0.0463 | 0.511 | 0.714 | -0.359 | -0.449 | 0.0174 | 0.619 | -0.335 | -0.0425 | -0.27 | 0.616 | 0.708 | -0.0587 | -0.578 | 0.252 | 0.0254 | 0.23 | 0.561 | -0.181 | 0.356
CCTCGGGGGACAGAAGGTCAGAGCTGTCCGCTTT | 2.39 | 3.78 | 0.464 | 3.58 | 2.95 | 3.5 | 0.517 | 2.66 | 0.439 | 1.51 | 0.436 | 1.38 | 1.67 | -0.683 | 1.59 | 2.99 | 0.0976 | 3.08 | -0.112 | 3.34
ATCTCTAGGTAAAGATAGTTCACTGAATGCAAAT | 0.402 | 4.91 | 1.11 | 1.37 | 0.641 | 1.26 | 0.98 | 0.827 | 0.387 | 0.797 | 2.05 | 1.64 | 0.743 | 0.839 | 1.04 | 1.81 | 0.848 | 1.12 | 0.837 | 1.26
CAGCCTAGGTCAGGGCCAATATAGGAGGAACGTT | 1.73 | 0.833 | -0.284 | 0.824 | -1.05 | 2.05 | 1.37 | 1.22 | 0.246 | 0.449 | 1.3 | 1.88 | -0.288 | -1.23 | 0.413 | 0.404 | -0.114 | 0.941 | 0.127 | 3.5
ACTAGTTGGTCAGCTGAGGTCACACAGAATTCGG | 3.75 | 3.32 | 2.31 | 3.64 | 0.768 | 3.8 | 1.87 | 2.46 | 0.831 | 1.73 | 1.48 | 3.02 | 0.452 | 0.375 | 2.18 | 5.36 | 1.87 | 4.56 | 0.455 | 3.72
CCGACGGGGGCATAAGGTTACCATAAGCCAGCCC | 3.27 | 4.13 | 0.249 | 4.27 | 3.6 | 3.87 | 2.48 | 3.54 | 1.17 | 2.82 | 1.29 | 2.29 | 0.647 | 0.997 | 1.67 | 2.75 | 0.496 | 3.93 | 0.379 | 2.86
ACTATTAGTTGAGACGAGGGCATCCGATAGGTTG | 0.433 | -0.0452 | 0.0875 | -0.216 | 0.112 | 0.0329 | 0.689 | -0.118 | 0.0451 | 0.0642 | 0.0561 | -0.111 | 1.09 | 0.274 | -0.612 | 1.7 | 0.926 | 0.817 | 0.577 | 0.742
CCAGACAGGTGAAAGGTAACTAAGTCTGGTACGC | 0.301 | 0.559 | -0.431 | 0.84 | -0.415 | 3.31 | 5.33 | 6.03 | 4.37 | 6.14 | 1.58 | 2.54 | -0.18 | -0.253 | 0.909 | 0.819 | 0.101 | 1.81 | 0.324 | 1.14
CCTAGCAGGCCAGGGGCACTCAAGCATTTCGCTT | -0.742 | -0.659 | -0.647 | -0.578 | -1.19 | -0.331 | -0.281 | -0.0349 | -0.949 | -0.765 | 0.0628 | -0.609 | -1.68 | -1.6 | -1.02 | -0.801 | -0.66 | -0.684 | -1.15 | 0.377
TGAATGAGGTTATAAGATCAGGGATCGTTGCAAA | 1.25 | 1.28 | -0.202 | 0.676 | -0.353 | 2.81 | 1.56 | 2.12 | 0.946 | 1.28 | 0.979 | 1.86 | 1.31 | 0.477 | 0.305 | 0.783 | 0.0722 | 1.24 | 0.256 | 0.862
GCTTGTAGATCAAGGGTAAGAAAGACTAAGCTAA | -0.663 | -0.469 | -0.732 | -0.394 | -0.8 | 1.24 | 2.55 | 4.2 | 1.91 | 4.14 | 1.15 | 1.03 | -0.364 | -0.778 | 0.0991 | -0.426 | -0.45 | -0.346 | -0.786 | -0.0761

From the supplement of paper PMC6555819
